Bioassay records (PubChem BioAssay)
Sampled rows, rich in hits. Any-hit rate of the full collection: about 3.1%.
ERAP1 HTS inh – human ERAP1 aminopeptidase inhibitors, primary screen, biochemical, single point, plate reader. recombinant ERAP1, Leu-AMC fluorescence, 60 min. inhibition, % at 10.7 µM. 340,000 compounds, 0.15% hits. Endoplasmic reticulum aminopeptidase 1 (Homo sapiens), Q9NZ08;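 active = mean replicate inhibition of at least 30%, or all replicates individually reaching that 30% level; inactive = mean below 30% and not every replicate reaching it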
Target sequence (Q9NZ08 whole entry, looked up): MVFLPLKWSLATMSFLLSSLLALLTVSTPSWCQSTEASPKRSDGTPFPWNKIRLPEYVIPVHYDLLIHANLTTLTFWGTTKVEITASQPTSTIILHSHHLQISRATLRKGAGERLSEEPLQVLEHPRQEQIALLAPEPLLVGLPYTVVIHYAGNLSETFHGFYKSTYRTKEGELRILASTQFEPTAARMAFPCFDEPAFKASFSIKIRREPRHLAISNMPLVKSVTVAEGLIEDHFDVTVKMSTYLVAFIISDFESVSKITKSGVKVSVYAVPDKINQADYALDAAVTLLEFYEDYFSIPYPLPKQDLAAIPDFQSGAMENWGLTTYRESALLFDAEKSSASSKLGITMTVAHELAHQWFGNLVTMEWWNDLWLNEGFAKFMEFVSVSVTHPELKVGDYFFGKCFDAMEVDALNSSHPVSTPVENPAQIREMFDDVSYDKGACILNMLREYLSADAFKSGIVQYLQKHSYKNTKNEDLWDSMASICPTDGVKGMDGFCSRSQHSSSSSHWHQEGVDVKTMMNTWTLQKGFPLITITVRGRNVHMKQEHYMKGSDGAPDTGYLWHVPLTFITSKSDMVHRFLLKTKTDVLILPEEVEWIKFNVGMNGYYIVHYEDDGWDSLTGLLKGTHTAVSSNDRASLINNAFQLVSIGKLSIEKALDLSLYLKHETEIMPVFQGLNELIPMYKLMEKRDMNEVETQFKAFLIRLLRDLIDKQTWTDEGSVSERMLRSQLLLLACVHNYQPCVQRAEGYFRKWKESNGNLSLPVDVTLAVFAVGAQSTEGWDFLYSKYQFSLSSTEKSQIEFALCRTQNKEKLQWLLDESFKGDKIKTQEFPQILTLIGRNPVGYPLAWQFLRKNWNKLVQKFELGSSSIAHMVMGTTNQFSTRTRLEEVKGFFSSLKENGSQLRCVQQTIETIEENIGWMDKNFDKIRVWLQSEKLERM
CASP6 VEID inh – human caspase-6 inhibitors, primary screen, biochemical, VEID-R110 fluorescence, single point, set 2; purified caspase-6, Z-VEID-R110 cleavage fluorescence; 350,000 compounds, 0.53% hits; P55212; inhibition, % at 12.5 µM;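 active = mean inhibition across replicates at least about 35%, with every replicate also reaching that limit, limit read from the data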
FGF22 binding – binders of human FGF22 protein, primary screen, FGF22 synaptogenesis inhibitor project, biophysical, thermal shift, single point; Fibroblast growth factor 22 (Homo sapiens), Q9HCT0; recombinant FGF22 thermal shift, SYPRO orange fluorescence; percent of sucrose octasulfate shift, DMSO zero; activity (Tm shift, normalised), % at 9.99 µM; 340,000 compounds, 1.5% hits;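 active = mean Tm shift, scaled 0 neutral to 100 positive control, at about 1.3% or above, every replicate too, limit read from the data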
SIRT5 block – SIRT5 desuccinylase inhibitors, primary screen, biochemical, fluorescence imaging, single point, set 5 | NAD-dependent protein deacylase sirtuin-5, mitochondrial (Homo sapiens), Q9NXA8 | Purified SirT5, succinyl-peptide AMC, trypsin-coupled fluorescence | inhibition, % at 15 µM | 330,000 compounds, 1.1% hits | AID 652115, 2013; in the data active = inhibition above about 15%
Of the large screens only hits and unclear results are named; the others gave an inactive call; ! = a repeat was not active.

C[C@@H]1CN([C@@H](C)CO)C(=O)c2cc(-c3ccccc3F)cnc2O[C@@H]1CN(C)Cc1cccc(C(=O)O)c1	none
CCC(C)NC(=O)CN1C(=O)NC2NC(=O)NC21 (stereo not given)	none
Cc1cccc(S(=O)(=O)N2CCCCN3[C@H](CO)[C@H](c4ccc(-c5ccccc5)cc4)[C@H]3C2)c1	none
COCC(=O)Nc1ccc2c(c1)C(=O)N(C)[C@@H]1CC[C@H](CC(=O)NCc3cccc(F)c3)O[C@H]1CO2	none (no result: ERAP1 HTS inh, CASP6 VEID inh, SIRT5 block)
C[C@H](CO)N1C[C@H](C)[C@H](CN(C)Cc2ccncc2)Oc2ccc(NC(=O)CCCCCC(=O)Nc3ccccc3N)cc2C1=O	none (no result: SIRT5 block)
COc1ccc(NC(=O)CN2C(=O)N(C)Cc3ccccc32)c(C)c1	FGF22 binding 44
CC(C)SCC(=O)Nc1ncc2c(n1)-c1ccccc1CC2	FGF22 binding 44
CCC(c1nc2ccccc2[nH]1)n1c(-c2ccc3cc[nH]c3c2)nc2ccccc21 (stereo not given)	FGF22 binding 1.5
O=C1CCCC/C1=N\Nc1ccc(OCc2ccccc2)cc1	FGF22 binding 1.5 (no result: SIRT5 block)
O=C1/C(=C\c2ccco2)SC(=S)N1c1ccc(O)cc1	CASP6 VEID inh 38
CS(=O)(=O)c1ccc(Cl)c(NC(=O)CCc2ccccc2)c1	FGF22 binding 43.4
CCCNC(=O)[C@H]1[C@H](CO)[C@H]2Cn3c(ccc(C4=CCCC4)c3=O)[C@H]2N1CCC	none
Cc1ccc(S(=O)(=O)Nc2ccc3c(c2)C(=O)N([C@H](C)CO)C[C@@H](C)[C@H](CN(C)C(=O)C2CCCCC2)OCCCC[C@H](C)O3)cc1	none (no result: FGF22 binding)
COc1ccccc1-c1cnc2c(c1)C(=O)N([C@H](C)CO)C[C@H](C)[C@H](CN(C)CC1CCOCC1)O2	none
CC(=O)N(C)C[C@H]1[C@@H](c2ccc(-c3cccc(C#N)c3)cc2)[C@@H](CO)N1C(C)=O	none (no result: ERAP1 HTS inh, CASP6 VEID inh, FGF22 binding)
CCc1ccccc1NC(=O)CCS(=O)(=O)c1ccc(Br)cc1	none
C=C(C)C(=O)Nc1cccc(C2=NOC3(C2)C[C@@H](C(N)=O)N(C(=O)CCCCC)C3)c1 (stereo not given in full)	CASP6 VEID inh 59 (no result: SIRT5 block)
CCOC(=O)[C@]12CCC=C1N(Cc1cccc3ccccc13)C(=O)[C@H](CC(=O)NCc1cccc3ccccc13)C2	none
O=C1Nc2ccccc2-c2nnnn2C1N1CCCC1 (stereo not given)	SIRT5 block 18
Cn1cccc1/C=C1/SC(=O)N(CC(=O)N2CCCC2)C1=O	FGF22 binding 43
CC1OC(CC(=O)O)CC2=C1C(=O)c1c(O)cccc1C2=O (stereo not given)	CASP6 VEID inh 93
CN1CCN(C2CCN(Cc3ccc(O)c4ncccc34)CC2)CC1	FGF22 binding 44
C[C@@H]1CN([C@@H](C)CO)C(=O)c2cccc(NS(=O)(=O)c3ccccc3)c2O[C@H]1CN(C)S(=O)(=O)c1cccs1	none
CN1CCN(C(=O)C[C@@H]2CC[C@@H]3[C@H](COC[C@@H](O)CN3C(=O)Nc3cc(Cl)cc(Cl)c3)O2)CC1	none
O=C(c1ccc(CSc2ccccc2)cc1)N1CCN(c2ccccc2)CC1	FGF22 binding 43
COc1ccc(NC(=O)N(C)C[C@@H]2Oc3ccc(NC(=O)C4CCCCC4)cc3CC(=O)N([C@@H](C)CO)C[C@H]2C)cc1	none
CC1CCN(CC(=O)c2cccs2)CC1	FGF22 binding 44
O=C(C[C@@H]1CC[C@H](NC(=O)C2CCC2)[C@@H](CO)O1)NC1CCC1	none
CC(C)NC(=O)Nc1cccc2c1O[C@@H](CN(C)S(=O)(=O)c1ccccc1)[C@@H](C)CN([C@@H](C)CO)C2=O	none
CC(C)NC(=O)Nc1ccc2c(c1)C(=O)N([C@H](C)CO)C[C@H](C)[C@@H](CN(C)C(=O)Nc1cccc3ccccc13)O2	none
O=C(NCc1ccccn1)C1CCC(=O)N(Cc2ccc(Cl)cc2)C1 (stereo not given)	SIRT5 block 37
O=C(N/N=C/c1cccnc1)c1ccc(O)cc1	none
C[C@H](CO)N1C[C@H](C)[C@H](CN(C)C(=O)Nc2ccccc2C(F)(F)F)OCc2cnnn2CCCC1=O	SIRT5 block 15.8
CC(c1ccon1)N(C)C(=O)CCc1nnc(C2(c3ccc(Cl)cc3)CCC2)o1 (stereo not given)	FGF22 binding 43
CC(C)(C)S(=O)N1Cc2cc(C(=O)N3CCc4ccccc4C3)nc(-c3cccc(-c4cccnc4)c3)c2[C@@H]1CCO (stereo not given in full)	CASP6 VEID inh 42
C(=NN=C(NN=Cc1cccs1)NN=Cc1cccs1)c1cccs1	FGF22 binding 43 (no result: SIRT5 block)
C[C@H]1CN([C@@H](C)CO)C(=O)c2cc(NS(=O)(=O)c3ccc(F)cc3)ccc2O[C@@H]1CN(C)Cc1ccc(-c2ccccc2)cc1	SIRT5 block 15.4
Cc1cc(C)cc(N(C(=O)c2csnn2)C(C(=O)NC(C)(C)C)c2ccccn2)c1 (stereo not given)	SIRT5 block 26
C[C@H](CO)N1C[C@H](C)[C@H](CN(C)C(=O)CN2CCOCC2)Oc2ncc(C#CCN(C)C)cc2C1=O	none
COc1cccc(N/N=C(\C#N)S(=O)(=O)C(C)(C)C)c1	SIRT5 block 18 (no result: FGF22 binding)
C[C@@H]1CN([C@@H](C)CO)S(=O)(=O)c2ccc(-c3ccccc3)cc2O[C@H]1CN(C)C	none
CCn1c(Cc2cccs2)nnc1SCC(=O)NC(C)(C)C	FGF22 binding 43.0
CCOc1ccc(NC(=O)CC2C(=O)N(c3ccc(OCC)cc3)C(=S)N2C2CC2)cc1 (stereo not given)	none
CCC[C@@H](CN1CCC[C@H]1CN1C(N)=NC[C@H]1CC(C)C)N1C[C@@H](Cc2ccccc2)N(CCc2ccc(Cl)c(Cl)c2)C1=N	CASP6 VEID inh 36.0
C[C@@H]1CCCCO[C@@H](CN(C)S(=O)(=O)c2ccccc2)[C@H](C)CN([C@@H](C)CO)C(=O)c2cc(NC(=O)Nc3ccccc3)ccc2O1	FGF22 binding 2.0
C[C@@H]1CN([C@@H](C)CO)C(=O)Cc2cc(NC(=O)Cc3cn(C)c4ccccc34)ccc2O[C@@H]1CN(C)S(=O)(=O)c1ccccc1	none
N#CCCn1cc(C(=O)Nc2ccc(C(=O)O)cc2)c(-c2cccs2)n1	none
CCc1cccc(N=c2c([N+](=O)[O-])nn(-c3ccc4c(c3)OCCO4)n2O)c1	FGF22 binding 43
CCCCSc1nc2c([nH]1)c(=S)n(C)c(=O)n2C	none
COc1ccc(C2(c3ccc(OC)cc3)NC(=O)N(CC(=O)Nc3ccc(N4CCOCC4)cc3)C2=O)cc1	CASP6 VEID inh 51 (no result: FGF22 binding)
O=C(Cc1ccccn1)NCC[C@H]1CC[C@@H](NC(=O)CN2CCOCC2)[C@H](CO)O1	none
Cc1ccc(S(=O)(=O)N2CC[C@@H]3[C@@H](CO)N(C)c4ccc(-c5ccc(C#N)cc5)cc4[C@@H]32)cc1	none
O=C(N/N=C/c1ccc(OC2CSC2)cc1)c1ccc(CN2CCOCC2)cc1	SIRT5 block 28
CCn1c(Cc2ccccc2)nnc1SCC(=O)NC(C)(C)C	none
